The term inhibition denotes the drop in the measured response relative to a control, in per cent.

Consider 16 compounds from PubChem BioAssay.

The structures appear in SMILES notation. Unmarked numbers belong to inactive results. Active and inactive are the calls of the source.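 How the source made its calls: active means inhibition above the hit cutoff set in the earlier primary screen (cut at about 27% in these data); inactive means the rest.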

This assay concerns the target Protein phosphatase methylesterase 1 (Homo sapiens) (UniProt Q9Y570). Description: PME-1 inhibitor activity retest, confirmation, biochemical, fluorescence polarization, FP-Rh probe, triplicate (AID 2171).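 Further: 0% = enzyme with DMSO and 100% = wells lacking PME-1.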 As to conditions: recombinant PME-1, FP-Rh probe fluorescence polarization; at 5.9 µM; active compounds read high. For orientation: Polarisation of emitted light reports the rotation of a fluorescent probe.

Sequence of Protein phosphatase methylesterase 1 (Homo sapiens) (Q9Y570 whole entry, looked up): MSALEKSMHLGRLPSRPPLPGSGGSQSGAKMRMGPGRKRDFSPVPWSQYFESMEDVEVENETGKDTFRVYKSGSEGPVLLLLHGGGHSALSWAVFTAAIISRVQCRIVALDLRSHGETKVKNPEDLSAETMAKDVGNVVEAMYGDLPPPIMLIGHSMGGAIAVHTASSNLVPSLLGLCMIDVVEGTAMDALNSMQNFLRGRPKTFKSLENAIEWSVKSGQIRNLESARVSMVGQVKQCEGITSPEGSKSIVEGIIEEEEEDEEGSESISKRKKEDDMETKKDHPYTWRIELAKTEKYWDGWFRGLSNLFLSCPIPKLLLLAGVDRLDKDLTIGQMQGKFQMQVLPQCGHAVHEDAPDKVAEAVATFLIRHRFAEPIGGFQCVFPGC

`CCN(CC)c1ccc(/C=N/NC(=O)c2cccc(S(=O)(=O)Nc3ccccc3OC)c2)c(O)c1`: the inhibition was 25.8%.

For the compound `CCc1ccc2nc(SCC(=O)N3CC(=O)Nc4ccccc43)c(C#N)cc2c1`, the inhibition was 15.3%. Turning to `COc1ccc(Nc2nc(NN)nc(C)c2[N+](=O)[O-])cc1`, the inhibition was 17.7%. For `COC(=O)N1C(=O)[C@](c2ccc(OC)cc2)(C(C)C)N1C(=O)OC`, the inhibition is 48.2% (active). Regarding `O=C1C2=C(Nc3ccccc3SC2c2ccco2)c2ccccc21` (stereo unspecified), the inhibition is 5.92%. For `C/C(=N\NC(=O)c1ccc(N/N=C(\C)c2ccc(O)cc2)cc1)c1ccc(O)cc1`, the inhibition was 43.4% (active). In the case of `Cc1ccc(S(=O)(=O)CCSc2cccc(C(=O)Nc3ccccc3C(=O)O)c2)cc1`, the inhibition was 35.8% (active). The figure for `CCN1CCc2c(sc(NC(=O)Nc3ccc(Cl)c(Cl)c3)c2C(N)=O)C1` is 14.2%; for `Nc1nonc1-n1nnc(C(=O)N/N=C/c2c[nH]c3ccccc23)c1-c1ccccc1` it is 25.4%; for `N#CCSc1nc2c(cc1C#N)CCCCCC2` it is 22.3%. Next, `COCCCNc1c2c3c(cccc3[nH]c1=O)C(=O)c1ccccc1-2`: 133% (active); `Cc1ccsc1C=Nc1ccc(O)cc1`: 3.81%; `Nc1nonc1N/N=C/c1c(O)ccc2ccccc12`: 23.6%.

For the compound `Cn1c2ccccc2c2cc(/C=N/NC(=O)c3ccc(O)cc3O)ccc21`, the inhibition is 23%.

Take `Cn1c(=N)n(CC(=O)c2ccc(Br)cc2)c2ccccc21`: the inhibition is 13.3%. Take `COc1ccc(C)cc1NC(=O)NNC(=O)c1cc2ccccc2cc1O`: the inhibition was 16.4%.
